Measurements published in publication PMC4336329 (PLoS ONE, 2015).
Screen size: about 310,000 compounds; about 14,000 (4.5%) showed an effect of 50% or more. Effects have a minus sign here. What follows is part of a selection rich in strong results, with near analogues and random picks from the rest.

These compounds were tested against human ether-à-go-go-related gene (hERG) potassium channel (human, UniProt Q12809) (assay: primary screen, population patch clamp on CHO cells stably expressing hERG; higher = less effect of the substance).
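Note: peak tail current of the secondary pulse compared with the same well before compound.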

Sequence of human ether-à-go-go-related gene (hERG) potassium channel (Q12809 whole entry, looked up): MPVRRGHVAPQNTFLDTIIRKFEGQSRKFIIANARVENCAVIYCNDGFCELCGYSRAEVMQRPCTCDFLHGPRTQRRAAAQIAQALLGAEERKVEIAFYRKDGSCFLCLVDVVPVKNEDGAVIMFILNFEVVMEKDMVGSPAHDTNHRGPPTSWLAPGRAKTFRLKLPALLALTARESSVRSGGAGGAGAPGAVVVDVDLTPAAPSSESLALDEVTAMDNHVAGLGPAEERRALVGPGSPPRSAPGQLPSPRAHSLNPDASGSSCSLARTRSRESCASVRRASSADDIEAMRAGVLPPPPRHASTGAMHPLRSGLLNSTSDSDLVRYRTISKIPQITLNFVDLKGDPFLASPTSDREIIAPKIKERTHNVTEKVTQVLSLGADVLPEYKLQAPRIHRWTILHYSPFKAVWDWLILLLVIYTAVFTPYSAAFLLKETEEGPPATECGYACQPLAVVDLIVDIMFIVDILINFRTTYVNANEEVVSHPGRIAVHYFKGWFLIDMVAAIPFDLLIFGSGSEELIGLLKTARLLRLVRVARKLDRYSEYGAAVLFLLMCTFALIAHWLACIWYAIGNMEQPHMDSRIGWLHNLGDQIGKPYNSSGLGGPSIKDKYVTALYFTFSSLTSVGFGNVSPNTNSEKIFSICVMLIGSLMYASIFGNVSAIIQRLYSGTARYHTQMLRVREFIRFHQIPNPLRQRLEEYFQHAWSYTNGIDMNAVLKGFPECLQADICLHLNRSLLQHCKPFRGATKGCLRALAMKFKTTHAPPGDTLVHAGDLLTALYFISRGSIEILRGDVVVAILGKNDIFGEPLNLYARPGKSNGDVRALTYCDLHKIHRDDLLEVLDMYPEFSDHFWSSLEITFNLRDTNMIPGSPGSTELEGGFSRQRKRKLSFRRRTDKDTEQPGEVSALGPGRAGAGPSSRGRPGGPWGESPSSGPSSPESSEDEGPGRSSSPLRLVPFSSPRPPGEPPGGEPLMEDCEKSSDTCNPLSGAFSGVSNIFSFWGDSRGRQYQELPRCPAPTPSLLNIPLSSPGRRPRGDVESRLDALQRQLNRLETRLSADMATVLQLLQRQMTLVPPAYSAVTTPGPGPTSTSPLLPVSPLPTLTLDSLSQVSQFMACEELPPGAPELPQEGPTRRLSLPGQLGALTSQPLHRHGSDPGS

Compared with O=C(c1ccccc1-c1nc2ccccc2[nH]1)N1CCOCC1, O=C(NCCSc1ccccc1)c1ccc(CN2CCOCC2)cc1 is lower in “hERG current change (%, negative = inhibition) at 10uM” value: -5.47% for the first, -10.3% for the second.

First: COCCN1CCN(C(=O)C2CCC(=O)N(Cc3ccccc3OC)C2)CC1 (centres unmarked)
Second: CC1CCN(C(=O)COC(=O)c2ccc(=O)n(Cc3ccccc3)n2)CC1
The “hERG current change (%, negative = inhibition) at 10uM” value of the first is higher: 8.85% for the first, -0.635% for the second.

First: COc1ccc(/C=C(\C#N)C(=O)NCc2ccccc2)cc1
Second: COc1ccc(CNCCC(c2ccccc2)C2CCOC(C)(C)C2)cc1 (centres unmarked)
The “hERG current change (%, negative = inhibition) at 10uM” value of the first is higher: 19.4% for the first, -52.1% for the second.

Compared with COC(=O)[C@@]12CCCCN1[C@H](c1ccc(SC3CCCCC3)c(OC)c1)[C@@H]1C(=O)N(C)C(=O)[C@@H]12.O=C(O)C(F)(F)F, CCN1C(=O)[C@H]2[C@@H](c3ccc(SC4CCCCC4)c(OC)c3)N3CCCC[C@@]3(C(=O)OC)[C@H]2C1=O.O=C(O)C(F)(F)F is lower in “hERG current change (%, negative = inhibition) at 10uM” value: 19.8% for the first, 13% for the second.

Going from CCN1C(=O)[C@@H]2[C@@H](c3ccc(SC4CCCCC4)c(OC)c3)N3CCC[C@@]3(C(=O)OC)[C@@H]2C1=O.O=C(O)C(F)(F)F to O=C(CSc1nnc(CNC(=O)c2cccc(C(F)(F)F)c2)o1)NC1CCCC1, the “hERG current change (%, negative = inhibition) at 10uM” value rises from -56% to 5.51%.

First: COC(=O)c1ccccc1NC1=C/C(=N\S(=O)(=O)c2ccc(C(=O)O)cc2)c2ccccc2C1=O
Second: Cc1ccc(-n2c(SCC(=O)N3CC(=O)Nc4ccccc43)nc3ccccc3c2=O)cc1
The “hERG current change (%, negative = inhibition) at 10uM” value of the first is lower: -15.5% for the first, -1.05% for the second.

Compared with CCCCNC(=O)C(C#N)c1nc2ccccc2nc1N1CCN(c2ccccc2F)CC1 (centres unmarked), CN1CCN(c2ccccc2NC(=O)c2c(F)cccc2F)CC1 is lower in “hERG current change (%, negative = inhibition) at 10uM” value: 4.79% for the first, -19.9% for the second.

First: Cc1ccc(/C=C/C2=NN(Cc3ccccc3Cl)C(=O)CC2)cc1
Second: Cc1ccc(SCCNC(=O)c2ccc(CN3CCOCC3)cc2)cc1
The “hERG current change (%, negative = inhibition) at 10uM” value of the first is higher: -4.44% for the first, -32.6% for the second.

Compared with COc1ccc(-c2nnnn2C(C)C)cc1S(=O)(=O)Nc1ccccc1, COc1ccc(C(=O)Nc2sc3c(c2C(=O)O)CC(C)(C)OC3)cc1 is higher in “hERG current change (%, negative = inhibition) at 10uM” value: -13.9% for the first, -2.18% for the second.

Going from Cc1cccc(CSCCNC(=O)c2ccc(CN3CCOCC3)cc2)c1 to O=C(NCCSCc1c(F)cccc1Cl)c1ccc(CN2CCOCC2)cc1, the “hERG current change (%, negative = inhibition) at 10uM” value rises from -28.3% to -26.9%.

First: O=C(NCCCN1CCOCC1)c1ccc(-c2ccc(Cl)cc2)o1
Second: O=C(NCCCN1CCOCC1)c1ccc(CS(=O)(=O)Cc2ccc(Cl)cc2)o1
The “hERG current change (%, negative = inhibition) at 10uM” value of the first is lower: -55.1% for the first, 4.4% for the second.

First: O=C(NCCSCc1ccc(Cl)cc1Cl)c1ccc(CN2CCOCC2)cc1
Second: O=C(NCCSc1ccc(Cl)cc1)c1ccc(CN2CCOCC2)cc1
The “hERG current change (%, negative = inhibition) at 10uM” value of the first is higher: -54.6% for the first, -58.5% for the second.

First: O=C(CCNC(=O)c1ccc(Cl)cc1)NCCCN1CCOCC1
Second: O=C(NCCN1CCOCC1)c1ccc(Cl)cc1
The “hERG current change (%, negative = inhibition) at 10uM” value of the first is lower: 4.31% for the first, 16% for the second.

Compared with Cl.O=C(NCCCN1CCOCC1)c1ccc(CSc2ccc(Cl)cc2)cc1, Cc1ccc(C(=O)NCCCN2CCOCC2)o1 is higher in “hERG current change (%, negative = inhibition) at 10uM” value: -59.2% for the first, 30.3% for the second.

Compared with O=C(Cc1ccc(Br)cc1)N1CCOCC1, O=C(COc1ccc(Br)cc1Cl)N1CCN(c2ncccn2)CC1 is lower in “hERG current change (%, negative = inhibition) at 10uM” value: 13.6% for the first, -49.7% for the second.

Compared with O=C(NCc1ccco1)/C(=C\c1ccco1)NC(=O)c1cccs1, O=C(CN(Cc1ccccc1)C(=O)c1ccco1)NCc1ccc(F)cc1 is lower in “hERG current change (%, negative = inhibition) at 10uM” value: -14.8% for the first, -31.6% for the second.

First: CCOC(=O)c1c(NC(=O)CSc2nnc(-c3cccnc3)o2)sc(C(C)=O)c1C
Second: O=C(Cc1cccs1)Nc1nc(-c2ccc(F)c(F)c2)cs1
The “hERG current change (%, negative = inhibition) at 10uM” value of the first is lower: -46.1% for the first, 19% for the second.

First: CNC(=S)SCCOc1ccccc1
Second: CC1(C)CC(C(CC(=O)O)c2ccccc2)CCO1 (centres unmarked)
The “hERG current change (%, negative = inhibition) at 10uM” value of the first is lower: -4.52% for the first, 28.9% for the second.

First: CCOc1ccc(N2CC(C(=O)NCCCN3CCOCC3)CC2=O)cc1 (centres unmarked)
Second: CCCCN(CC(=O)NCc1ccc(F)cc1)C(=O)c1ccco1
The “hERG current change (%, negative = inhibition) at 10uM” value of the first is lower: -5.47% for the first, 8.72% for the second.

Compared with O=C(CN(Cc1ccccc1F)C(=O)c1ccco1)NCc1ccc(F)cc1, O=C(CN(Cc1ccc(F)cc1)C(=O)c1ccco1)NCc1ccc(F)cc1 is higher in “hERG current change (%, negative = inhibition) at 10uM” value: -50.7% for the first, -40.9% for the second.

First: COc1cccc(CN(CC(=O)NCc2ccc(F)cc2)C(=O)c2ccco2)c1
Second: COc1ccc(CN(CCC(c2ccc(F)cc2)C2CCOC(C)(C)C2)C(=O)c2ccco2)cc1 (centres unmarked)
The “hERG current change (%, negative = inhibition) at 10uM” value of the first is higher: -39.2% for the first, -52.1% for the second.

First: CC(c1ccccc1)N(CCC(c1ccccc1)C1CCOC(C)(C)C1)C(=O)c1ccco1 (centres unmarked)
Second: CC1(C)CC(C(CCN(Cc2ccccc2)C(=O)c2ccco2)c2ccc(F)cc2)CCO1 (centres unmarked)
The “hERG current change (%, negative = inhibition) at 10uM” value of the first is lower: -22.2% for the first, -10.4% for the second.
